ATG4B inhibitor: ATG4B protease inhibitors, primary screen, biochemical, fluorescence, uHTS. Cysteine protease ATG4B (Homo sapiens), Q9Y4P1. ATG4B cleavage of LC3-PLA2, NBD-HPC fluorescence, 1 h. inhibition, % at 8.33 µM. 340,000 compounds, 0.51% hits; in the data active = inhibition above about 40%
Target sequence (Q9Y4P1 whole entry, looked up): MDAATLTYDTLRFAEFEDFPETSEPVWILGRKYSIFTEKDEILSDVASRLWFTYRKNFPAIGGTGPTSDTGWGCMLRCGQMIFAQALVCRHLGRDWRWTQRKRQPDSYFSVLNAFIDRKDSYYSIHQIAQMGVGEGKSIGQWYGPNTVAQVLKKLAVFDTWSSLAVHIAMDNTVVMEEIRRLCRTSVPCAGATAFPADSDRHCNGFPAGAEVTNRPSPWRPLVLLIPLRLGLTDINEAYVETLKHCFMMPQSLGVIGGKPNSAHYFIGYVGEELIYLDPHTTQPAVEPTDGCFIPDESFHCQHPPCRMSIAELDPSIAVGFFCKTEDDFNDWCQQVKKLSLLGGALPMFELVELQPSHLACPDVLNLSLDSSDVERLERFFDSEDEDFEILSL
tim10-1 inh: growth inhibitors of tim10-1 mutant yeast, primary screen, luminescence, uHTS | S. cerevisiae tim10-1 ts strain growth, BacTiter-Glo, 24 h | inhibition, % at 20 µM | 330,000 compounds, 2.2% hits;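 active = inhibition of at least 40%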;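 also: mutant grown at 25 °C; 0% = DMSO wells with yeast and 100% = wells holding no yeast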
SKKanGAS inh: S. pyogenes SKKanGAS growth inhibitors in kanamycin, primary screen, streptokinase expression inhibitor project, SKKanGAS strain, BacTiter-Glo luminescence | 6 h | inhibition, % at 7.5 µM | 300,000 compounds, 1.3% hits | AID 1662, 2009;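 active = mean replicate score, as percent of positive control median, at least 50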;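 also: strain carries kanamycin resistance gene driven by streptokinase promoter and grows in 40 µg/ml kanamycin; loss of luminescence reflects streptokinase promoter inhibition or plain growth inhibition; 0% = median of DMSO wells and 100% = positive control at its reference dose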
TIM10 inh: growth inhibitors of isogenic TIM10 control yeast, primary screen, counter-screen for tim10-1 yeast inhibitor project, luminescence, uHTS. S. cerevisiae TIM10 strain growth, BacTiter-Glo luminescence, 24 h. inhibition, % at 10 µM. AID 463195, 2010. 330,000 compounds, 1.4% hits;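 active = inhibition of 40% or more at the single tested concentration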;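 also: wild-type TIM10 isogenic control strain grown at permissive 25 °C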
PfHsp90 set2: growth inhibition of PfHsp90-expressing yeast, primary screen, antimalarial PfHsp90 inhibitor project, S. cerevisiae, BacTiter-Glo luminescence, single point, set 2; BacTiter-Glo ATP, 48 h; yeast lacking PDR1 and PDR3 efflux regulators; inhibition, % at 9.4 µM; 310,000 compounds, 0.32% hits; AID 504621, 2011;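 active = every replicate shows inhibition above about 80%, whatever the replicate mean, limit read from the data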;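 also: 0% = DMSO neutral controls and 100% = 20 µM radicicol positive controls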
tim23-1 inh: growth inhibitors of tim23-1 mutant yeast, primary screen, luminescence, uHTS; S. cerevisiae tim23-1 growth, BacTiter-Glo luminescence, 24 h; inhibition, % at 20 µM; 330,000 compounds, 1.3% hits; AID 463212, 2010;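 active = growth inhibition of the mutant yeast at or above 50%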;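 also: temperature-sensitive mutant grown at 25 °C; plate controls were DMSO-treated mutant yeast for no effect and medium wells lacking yeast for full effect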
tim23-1 conf: tim23-1 mutant yeast growth inhibitors, confirmation, luminescence, single concentration; shares compounds with tim23-1 inh; S. cerevisiae tim23-1 growth, BacTiter-Glo luminescence, 24 h; inhibition, % at 20 µM; 4,400 compounds, 83% hits;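 active = inhibition above about 39% in either of two replicate wells at 20 µM, limit read from the data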;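 also: temperature-sensitive tim23-1 mutant grown at 25 °C; 0% = DMSO wells with yeast and 100% = medium wells without yeast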
* marks the source's active call; other numbers are inactive results; ? = inconclusive; nt = not tested or not shown. The list is not random: actives were taken first. Their share in the collection is about 4.7%.

SMILES	ATG4B inhibitor	tim10-1 inh	SKKanGAS inh	TIM10 inh	PfHsp90 set2	tim23-1 inh	tim23-1 conf
Cc1ccc(S(=O)(=O)N2C[C@@H]3[C@H]4CC[C@H](C4)[C@@H]3[C@@H](C)[C@H]2c2ccco2)cc1	0	28	nt	8	10	50*	34
CCN1C(=O)/C(=C/c2nc3ccccc3c(=O)n2-c2ccc(C)cc2)c2ccccc21	4	40	0	10	-11	52*	41*
COC(=O)c1c(NC(=O)c2ccn(C)n2)sc2c1CCC2	6	3	?	2	-9	-3	nt
Cc1ccccc1Nc1nc2ccccc2s1	7	32	15	22	25	50*	35
O=C1NC(=O)c2cc([N+](=O)[O-])cc3cccc1c23	3	3	5	-17	-9	62*	49*
COc1cc(C=O)c(Br)cc1OCc1ccc(C)cc1	11	13	12	39	-111	65*	57*
COc1ccccc1OCCCN1C(=O)C(=O)c2cccc(C)c21	2	9	3	18	17	37	nt
CN(C(=O)CSc1nnc(-c2ccncc2)n1-c1ccccc1)C1CCS(=O)(=O)C1 (stereo unspecified)	-1	11	1	4	5	14	nt
Cc1ccc2sc(N(CCCN(C)C)C(=O)c3ccc(S(=O)(=O)N(C)C)cc3)nc2c1C	-10	18	-2	11	-8	19	nt
CCOCCn1ccc2c(OCC(=O)Nc3ccc(OC)c(OC)c3)cccc2c1=O	-1	12	14	4	nt	54*	5
Cc1ccc(/C=N/NC(=O)c2nnn(-c3nonc3N)c2CNc2ccccc2)cc1	-2	15	9	-10	2	16	nt
CCCN1C(=O)C(=O)c2cc(Cl)ccc21	6	13	nt	14	11	61*	40*
O=[N+]([O-])c1cccnc1Sc1ccc(F)cc1	8	-4	3	1	nt	-15	nt
COc1ccc(S(=O)(=O)N2CCN(Cc3cccc(Cl)c3)CC2)cc1	-12	26	-1	26	16	51*	53*
O=C(Nc1cccc(NC(=O)c2cccs2)c1)c1ccc(Br)o1	4	16	-2	3	-10	61*	72*
COC(=O)C1=C(Nc2ccccc2NS(=O)(=O)c2ccc(C(F)(F)F)cc2Cl)CSC1	16	38	9	34	-7	54*	52*
CC(NC(=S)NC(=O)c1ccccc1)c1ccccc1 (stereo unspecified)	8	28	-9	1	7	50*	42*
CCOc1ccc2ncc(S(=O)(=O)c3ccccc3)c(N3CCN(c4ccc(OC)cc4)CC3)c2c1	1	2	15	16	8	-7	nt
C/C(=N\Nc1ccc(Cl)cc1)c1ccncc1	6	28	-2	22	9	54*	-15
COc1cccc(C(=O)NC(=S)N2c3ccccc3CC2C)c1OC (stereo unspecified)	-6	22	-3	37	6	51*	54*
O=C(O)/C=C/c1cn(-c2ccccc2)nc1-c1ccc2c(c1)OCCO2	-4	8	-5	-3	16	25	nt
COc1cccc(NC(=S)N2CCC(c3ccc(C)cc3)C2)c1 (stereo unspecified)	-6	13	-4	11	13	53*	37
CCCCn1c(/C=C/c2ccco2)nc2ccccc21	9	26	5	22	-6	31	nt
COc1ccc(/C=N/NC(=O)c2ccccc2O)cc1CSc1ccccn1	1	-32	-3	-11	27	-6	nt
O=C(Nc1cn(-c2ccccc2)nc1-c1cccs1)c1ccco1	-2	34	-2	5	-10	58*	47*
SMILES	ATG4B inhibitor	tim10-1 inh	SKKanGAS inh	TIM10 inh	PfHsp90 set2	tim23-1 inh	tim23-1 conf
COc1ccc(Nc2nc3ccccc3n3cnnc23)cc1Cl	-1	21	10	12	4	57*	5
Cc1cc(Nc2ccc(Cl)cc2)nc(-c2ccccc2O)n1	3	25	-3	14	-19	24	nt
COc1ccc(CCNC(=O)COc2cc(O)c3c(c2)OC(C)(C)CC3=O)cc1	6	30	-6	10	-17	29	nt
N#Cc1cccnc1N1CCN(C(=O)c2ccc3c(c2)S(=O)(=O)c2ccccc2C3=O)CC1	11	26	40	6	2	27	nt
N/C(Cc1cccc2ccccc12)=N\OC(=O)COc1ccccc1	17	38	-3	33	-5	41	nt
Cc1cccc(C(=O)OCC(=O)NC(=O)NCc2ccccc2)c1	5	0	nt	7	-18	11	nt
CCCCN1Cc2ccccc2Oc2cc(Br)ccc2S1(=O)=O	4	22	nt	-8	-15	51*	23
Cc1ccc2sc(N3CCN(C(=O)c4ccc([N+](=O)[O-])o4)CC3)nc2c1C	0	19	26	-28	nt	30	nt
O=C1Nc2ccccc2/C1=C/c1ccccc1Cl	-1	36	-1	32	15	53*	46*
CC(C)(C)c1csc(N/N=C/c2ccc(O)cc2)n1	-12	30	13	24	-15	57*	39
Cc1ccccc1OCc1nc2ccccc2c(=O)n1NC(=O)c1ccco1	-1	20	5	10	-5	53*	38
O=C(Cc1ccccc1)NNC(=O)Nc1cccc(Cl)c1	1	-4	12	9	2	51*	11
COCCN1C(=O)c2ccc(C(=O)Nc3nccs3)cc2C1=O	-1	2	-3	12	2	14	nt
Cc1ccc(C)c(-c2csc(N/N=C/c3ccco3)n2)c1	10	30	5	18	15	56*	39*
COc1ccc(-c2cccc(C3CC=CC4C3C(=O)N(Cc3ccccc3)C4c3ccc4ccccc4c3)c2)cc1 (stereo unspecified)	0	29	-5	35	nt	31	nt
O=C(/C=C/c1ccccc1O)c1ccccc1	4	nt	nt	nt	15	nt	nt
O=C(Nc1ccc(-c2noc(CCc3ccccc3)n2)cc1)c1ccco1	7	38	-5	30	19	55*	61*
COC(=O)C1c2ccccc2-c2ccccc21	-4	18	nt	3	2	6	nt

Assay outcomes (PubChem)
